Measured values taken from PubChem BioAssay (NCATS).
Inconclusive results are not listed. Activity calls are given as the source filed them. Calls follow the shape of the dose curve; as a rule, active = well fitted curve in the direction sought with a large enough effect; inconclusive = small, poorly fitted or top-dose-only effect, or another doubt; inactive = no such curve, though single readings can be large; an effect the other way counts as inactive or inconclusive.

Assays:
[1] = test system: CRL-7250; assay: Cytotoxic Profiling of Annotated Libraries Using Quantitative High-Throughput Screening (AID 1296008); details: Five cell lines viability, CellTiter-Glo ATP luminescence, 48-72 h; max response: active compounds read low; also: nearly all actives have a fitted effect of over 60% in size; as to max response: % is scaled to controls: 0 for no effect and ±100 for the full control effect
In short: (§1)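 Cytotoxicity was measured as CellTiter-Glo ATP luminescence, read after 10 min at room temperature. Compound treatment of the cells lasted 48 or 72 hr at 37 degrees Celsius in a qHTS format.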

[2] = test system: HEK293; assay: as above; details: Five cell lines viability, CellTiter-Glo ATP luminescence, 48-72 h; max response: active compounds read low
In short: as §1

[3] = test system: HaCat; assay: as above; details: Five cell lines viability, CellTiter-Glo ATP luminescence, 48-72 h; max response: active compounds read low
In short: as §1

[4] = test system: KB-3-1; assay: as above; details: Five cell lines viability, CellTiter-Glo ATP luminescence, 48-72 h; max response: active compounds read low
In short: as §1

[5] = test system: NIH3T3; assay: as above; details: Five cell lines viability, CellTiter-Glo ATP luminescence, 48-72 h; max response: active compounds read low
In short: as §1

[6] = test system: HACAT; assay: qHTS assay to identify novel small-molecules to repurpose for Merkel cell carcinoma treatment (AID 1296009); details: MCC and control cell lines, CellTiter-Glo viability, 72 h; at 44.8 µM (top of the series) unless noted; also: nearly all actives have a fitted effect of over 60% in size
In short: (§2)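 Cell viability measured by CellTiter-Glo following 72 hr compound treatment at 37 degree celsius, with NPC and MIPE libraries tested in 8- and 11-point concentration series.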

[7] = test system: HEK293T; assay: as above; details: MCC and control cell lines, CellTiter-Glo viability, 72 h; series mostly up to 44.8 µM
In short: as §2

[8] = test system: C33A; assay: Primary qHTS to identify gynecologic anti-cancer compounds using libraries of approved drugs and bioactive compounds (AID 1345084); details: Gynecologic cancer cell panel viability, ATPlite luminescence, 48 h; series mostly up to 57.5 µM; also: % is scaled to controls: 0 for no effect and ±100 for the full control effect; nearly all actives have a fitted effect of over 55% in size
In short: (§3)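 Cell viability after 48 h drug treatment, ATPlite luminescence readout; five doses.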

[9] = test system: CAOV3; assay: as above; details: Gynecologic cancer cell panel viability, ATPlite luminescence, 48 h; series mostly up to 57.5 µM
In short: as §3

[10] = test system: Es-2; assay: as above; details: Gynecologic cancer cell panel viability, ATPlite luminescence, 48 h; series mostly up to 57.5 µM
In short: as §3

[11] = test system: HeLa; assay: as above; details: Gynecologic cancer cell panel viability, ATPlite luminescence, 48 h; series mostly up to 57.5 µM
In short: as §3

[12] = test system: CASKI; assay: as above; details: Gynecologic cancer cell panel viability, ATPlite luminescence, 48 h; series mostly up to 57.5 µM
In short: as §3

[13] = test system: NIH3T3; assay: qHTS assay to identify novel small-molecules to repurpose for Merkel cell carcinoma treatment (AID 1296009); details: MCC and control cell lines, CellTiter-Glo viability, 72 h; at 44.8 µM (top of the series) unless noted; also: nearly all actives have a fitted effect of over 60% in size
In short: as §2

C=C1CC2(C(=O)O)CC1CCC2C1(C)CCCC2(C)C(=O)OC(O)C21 (stereo not drawn)
inactive: max response [1] -12.2% | outcome [2] | outcome [3] | outcome [4] | max response [5] 0.0241% | outcome [6] | Potency [7] | Potency [8] | Potency [9] | Potency [10] | Potency [11]

OC[C@H]1O[C@@H](OC(CCCCc2ccc(O)cc2)CCc2ccc(O)cc2)[C@H](O[C@@H]2OC[C@](O)(CO)[C@H]2O)[C@@H](O)[C@@H]1O (stereo partly drawn)
inactive: max response [1] 3.53% | outcome [2] | outcome [3] | outcome [4] | max response [5] 2.54% | outcome [6] inactive [at 17.4 µM] | Potency [7] | Potency [8] | Potency [9] | Potency [12] | Potency [10] | Potency [11]

COc1cc(/C=C/C(=O)OC[C@H]2O[C@H](O[C@]3(CO)O[C@H](CO)[C@@H](O)[C@@H]3O)[C@H](O)[C@@H](O)[C@@H]2O)cc(OC)c1O
inactive: max response [1] 0.115% | outcome [2] | outcome [3] | max response [4] -1.09% | max response [5] -20.7% | outcome [6] inactive [at 17.4 µM] | Potency [7] | Potency [8] | Potency [9] | Potency [12] | Potency [10] | Potency [11]

CC1CCC2(C(=O)OC3OC(CO)C(O)C(O)C3O)CCC3(C(=O)O)C(=CCC4C5(C)CCC(OC6OC(C)C(O)C(O)C6O)C(C)(C)C5CCC43C)C2C1C (stereo not drawn)
inactive: max response [1] 1.53% | outcome [2] | outcome [3] | outcome [4] | max response [5] 4.68% | outcome [6] inactive [at 17.4 µM] | Potency [7] | Potency [8] | Potency [9] | Potency [12] | Potency [10] | Potency [11]

COC1C=C([C@@H]2CC=C3[C@@]4(C)C(CC[C@]32C)[C@@]2(C)C=CC(=O)C(C)(C)C2C[C@H]4OC(C)=O)C(=O)O1 (stereo partly drawn)
inactive: outcome [1] | outcome [2] | outcome [3] | max response [4] -0.943% | outcome [5] | outcome [6] inactive [at 17.4 µM] | Potency [7] | Potency [8] | Potency [12] | Potency [10] | Potency [11]

C[C@@H]1C(=O)O[C@H]2[C@H]1CC[C@@]1(C)C(=O)C=C[C@](C)(O)[C@H]21
inactive: outcome [1] | outcome [2] | outcome [3] | max response [4] 1.87% | max response [5] -2.11% | outcome [6] | Potency [7] | Potency [8] | Potency [9] | Potency [12] | Potency [10] | Potency [11]

CC(C)[C@H]1CCC(CO)=C[C@@H]1/C=C(\CO)C(=O)O
inactive: max response [1] -1.21% | outcome [2] | outcome [3] | max response [4] 7.99% | max response [5] -1.04% | outcome [6] | Potency [7] | Potency [8] | Potency [9] | Potency [12] | Potency [10] | Potency [11]

CNC(=O)c1ccc2cc([C@@]3(O)CCn4cncc43)ccc2c1
inactive: outcome [1] | outcome [2] | max response [3] 4.91% | outcome [4] | outcome [5] | Potency [7] | outcome [13] | Potency [8] | Potency [9] | Potency [12] | Potency [10] | Potency [11]

CN1C(=O)c2ccccc2-n2c(nc3ccccc3c2=O)[C@@]12O[C@H]2c1ccccc1
inactive: max response [1] -8.37% | outcome [2] | max response [3] -0.431% | outcome [4] | outcome [5] | Potency [7] | outcome [13] | Potency [8] | Potency [9] | Potency [12] | Potency [10] | Potency [11]

COC(=O)C12C(=O)C(C)=C(O)C1(C)C(C)=CC1C34CCC(OC3=O)C(C)(C)C4CCC12C (stereo not drawn)
inactive: max response [1] -4.32% | outcome [2] | max response [3] 1.85% | max response [4] 6.41% | outcome [5] | Potency [7] | outcome [13] inactive [at 17.4 µM] | Potency [8] | Potency [9] | Potency [12] | Potency [10] | Potency [11]

COc1ccc(/C=C/C(=O)O[C@@H]2[C@@H](O)[C@H](C)O[C@@H](OC3C4C=COC(O[C@@H]5O[C@H](CO)[C@@H](O)[C@H](O)[C@H]5O)C4C4(CO)OC34)[C@@H]2O)cc1OC (stereo partly drawn)
inactive: max response [1] 0.628% | outcome [2] | outcome [3] | max response [4] -0.119% | max response [5] 0.929% | outcome [6] inactive [at 17.4 µM] | Potency [7] | Potency [8] | Potency [12] | Potency [10] | Potency [11]

C=CC1C(O[C@@H]2O[C@H](CO)[C@@H](O)[C@H](O)[C@H]2O)OC=C(C(=O)OC)C1Cc1nccc2c1[nH]c1ccccc12 (stereo partly drawn)
inactive: max response [1] 3.98% | outcome [2] | max response [3] 1.01% | max response [4] 5.15% | outcome [5] | Potency [7] | outcome [13] inactive [at 17.4 µM] | Potency [8] | Potency [9] | Potency [12] | Potency [10] | Potency [11]

COC(=O)[C@@H]1C2CC3c4[nH]c5ccccc5c4CCN3CC2CC[C@@H]1O (stereo partly drawn)
inactive: outcome [1] | outcome [2] | max response [3] -0.215% | max response [4] 6.91% | outcome [5] | Potency [7] | outcome [13] | Potency [8] | Potency [9] | Potency [12] | Potency [10] | Potency [11]
